Results on 15 molecules are retold here after PubChem BioAssay (NCI).

Structures are written as SMILES. About 83,000 compounds went through this panel and 20% of them were active in at least one assay; those are over-represented in the sample as a whole.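 Values shown are percent growth following 48 h exposure of cells in 96-well plates to a single concentration of compound; below 10 was considered active.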 The source made the active and inactive calls.

In the assay the test system is PC-3 prostate. Description: NCI-60 one-dose screen, 48 h (100 = growth as untreated, 0 = no growth, -100 = all killed). The following applies: 10 µM unless noted.
With `COC1NC(Cl)=C(C#N)C(C#N)(C#N)C1(C)C` (stereo not given), the growth was 122% (inactive). The value for `COc1ccccc1C(=O)Nc1cccc(-c2cc(=O)c3c(OC)c(OC)c(OC)cc3o2)c1` was 30% (inactive); that for `C=C(NC(=O)[C@H](C(C)C)N(C)c1cccc2[nH]ccc12)C(=O)OC` was 101% (inactive); that for `Cc1nc2c(nnn2-c2ccccc2)c2nc(-c3ccccc3)oc(=O)c12` was 105% (inactive). The value for `CCCCCCCCCC[N+](C)(C)C` was -49% (active). `CCOC(=O)c1ccc2n1CCCc1cnc(NC(C)=O)nc1-2`: the growth was 93.1% (inactive). The value for `O=S(=O)(O)c1ccc2c(c1)Sc1cc(S(=O)(=O)O)ccc1O2` was 99.2% (inactive); that for `COc1cc(/C=C/C(=O)c2ccc(F)cc2)ccc1OCCCCOc1cc2c(cc1OC)C(=O)N1CCCC1C=N2` (stereo not given) was -38.3% (active); that for `COC(=O)C(C)[C@H]1CC[C@@H]2[C@]1(C)CC=C1[C@]23C=C[C@]2(C[C@@H](OC(C)=O)CC[C@]12C)C(C(=O)OC)C3C(=O)OC` (stereo not given in full) was 57.1% (inactive).

Regarding `COc1ccc2cnc(N)c(C#Cc3cc(C(=O)Nc4ccc(CN5CCN(C)CC5)c(C(F)(F)F)c4)cnc3C)c2c1`, the growth was 16% (inactive). Take `COc1cccc2c1nc1cccc(OC)c1[n+]2[O-]`: the growth is 73.2% (inactive). To `O=C1/C(=N\c2cc(=O)[nH]n2S(=O)(=O)c2ccccc2)Nc2ccccc21` belongs 87% (inactive); to `c1ccc(Nc2ccccn2)cc1`, 102% (inactive); to `COc1ccc(OC)c(Cn2cc3c(c2)-c2oncc2CC3)c1`, 45.5% (inactive). To `O=C1C(=O)c2ccccc2C(O)=C1CCCc1ccc(C2CCCC2)cc1` belongs 35.6% (inactive).
